# In the library only some 8.8% were active in any assay of this set; here they are far more common.
# KB-V1 MDR tox = KB-V1 MDR subline cytotoxicity | KB-V1 MDR cells viability, CellTiter-Glo, 72 h | Potency, µM (highest dose often 46.1 µM), usual class: cytotoxic | hit rate 3.4% among 400,000 | AID 1347076; further: potency means the concentration at half of the fitted maximal effect; nearly all actives have a fitted effect of over 60% in size
#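 qHTS viability screen in drug-selected KB-V1 MDR cells: 72 h compound treatment at 37 degrees C, ATP luminescence end point.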
# IL1B secr inh = blocks inflammasome-driven IL-1 beta release. THP-1 LPS/ATP IL-1B secretion, AlphaLISA, 16 h; active compounds read low. activity change, % at 57.5 µM. hit rate 4.7% among 360,000. AID 743279; in the data active means activity change below about -50%; inconclusive means mostly about -30% to -49%
#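 Secreted IL-1B measured by AlphaLISA bead assay after 16 h compound exposure of THP-1 cells; compounds (final up to 57.5 uM) added 1 h before LPS (250 ng/mL) and ATP (1.25 mM) stimulation; lower signal means less secretion.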
# HT1080 IDH1KD tx = HT-1080 IDH1 knockdown cell toxicity (counter line); hit rate 2% among 360,000; Potency, µM (titrated, usually from 46.1 µM), for inactives: at the highest dose activity, negative = toxicity, hits mostly cytotoxic; HT-1080 IDH1 knockdown viability, ATP luminescence, 48 h;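 further: potency means the concentration at half of the fitted maximal effect; 0% = DMSO wells and -100% = cell-free medium wells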
#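 Luminescent ATP read-out (CellTiter-Glo, 10 min at room temperature) after 48 h compound exposure at 37 °C gave viability of IDH1-knockdown HT-1080 cells. Activity was normalised to DMSO and cell-free wells, then fitted as concentration-response curves.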
# KB-3-1 cytotox = kills parental KB-3-1 adenocarcinoma cells; KB-3-1 viability, CellTiter-Glo ATP luminescence, 72 h; Potency, µM (highest dose often 46.1 µM), hits mostly cytotoxic; hit rate 1.4% among 400,000; further: potency means the concentration at half of the fitted maximal effect; nearly all actives have a fitted effect of over 60% in size
#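 Multi-concentration cytotoxicity screen in KB-3-1 cells grown in DMEM lacking phenol red with 10% FBS. After 72 h at 37 °C with compound, ATP-dependent luminescence was recorded.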
# HT1080-NT tox = kills 2HG-producing HT-1080-NT fibrosarcoma cells; hit rate 1.6% among 360,000; AID 686970; HT-1080-NT fibrosarcoma viability, CellTiter-Glo ATP luminescence, 48 h; Potency, µM (doses to about 46.1 µM), for inactives: top-dose activity, negative = less viability, actives largely listed as cytotoxic;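 further: NT is the 2HG producing partner of a matched IDH1 knockdown line; potency means the concentration at half of the fitted maximal effect; 0% = DMSO-treated cells and -100% = media-only wells without cells; nearly all actives have a fitted effect of over 55% in size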
#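 750 cells/well, RPMI + 5% FBS; 2 h settle, compound pin-transfer, 48 h at 37 degrees C. CellTiter-Glo 10 min RT, luminescence. Normalized to DMSO and media-only wells.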
# * hit, by the source's call; i = inactive; ? = inconclusive; · = not tested or not shown; ! = not confirmed by another sample; [ ] = another dose, or the depositor's remark. Unless noted, the call rests on the fitted dose curve; in most records, active means well fitted curve in the direction sought with a large enough effect; inconclusive means small, poorly fitted or top-dose-only effect, or another doubt; inactive means no such curve, though single readings can be large; an effect the other way counts as inactive or inconclusive. Unless noted, on the % scale 0 is the no-effect control and ±100 the full control effect.
SMILES,KB-V1 MDR tox,IL1B secr inh,HT1080 IDH1KD tx,KB-3-1 cytotox,HT1080-NT tox
COC(=O)C[C@H]1c2cc(C(F)(F)F)ccc2S(=O)(=O)N1C(C)(C)C,i,11,5%,i,19%
CC(=O)c1ccc(Oc2ncnc(N)c2[N+](=O)[O-])cc1,?,-24,7%,?,10%
CCOc1ccc2nc(N/C(N)=N/C(=S)Nc3cccc(C)c3)nc(C)c2c1,23µM*,?,5%,i,16%
CCCCOc1ccc(C(=O)Nc2ccc(CN3CCOCC3)cc2)cc1,i,-62*,1%,i,3%
CCN(C(=O)Cn1cnc2c1c(=O)n(C)c(=O)n2C)C1CCS(=O)(=O)C1 (stereo not given),i,-6,5%,i,7%[9.24 µM]
Brc1ccccc1OCCNCc1ccccc1,i,-80*,-3%,i,0%
COc1cccc(S(=O)(=O)NCc2ccc(C(=O)N3CCN(Cc4ccccc4)CC3)cc2)c1,?,-67*,-23%,?,-9%
Cc1ccc(C(=O)OCC(=O)Nc2nc(-c3ccccc3)cs2)cc1NC(=O)c1ccco1,?,-80*,-10%,i,3%
S=C(NCCSCc1c(Cl)cccc1Cl)Nc1ccccc1,21µM*,-29,-3%,?,-6%
COc1ccccc1CNc1nc(NC(C)C)nc2ccsc12,10µM*,-98*,?,?,?
COc1cc(/C=C(\C#N)c2nc3ccccc3s2)ccc1OCC(=O)Nc1ccccc1,9.2µM*,34,7%,?,9%
Cn1c(CC(=O)Nc2ccccc2)nnc1SCC(=O)NC1CCCC1,i,-14,-1%,i,2%
CC(C)n1c(SCC(=O)Nc2nc3ccccc3s2)nc2c1c(=O)n(C)c(=O)n2C,i,-52*,-12%,i,-3%
COc1ccc(CC(=O)Nc2ccccc2C(=O)N2CCOCC2)cc1,i,9,11%,i,17%
CCc1nc(NCCCCCO)c2nnn(Cc3ccccc3F)c2n1,i,2,-9%,i,-5%
COC(=O)C1=C(C)NC(=O)NC1c1ccc(N2CCC(c3ccccc3)=N2)cc1 (stereo not given),?,-69*,?,i,-25%
CCCOC(=O)C(C)n1cnc2scc(-c3ccc(C)cc3)c2c1=O (stereo not given),i,-8,-8%,?,-12%
Cc1cc(NC(=O)c2ccc(Br)o2)ccc1NC(=O)c1ccco1,10µM*,·,?,?,?
CC(C)(C)c1ccc(C(O)c2ncc(-c3ccccc3)[nH]2)cc1 (stereo not given),i,-24,?,i,-28%
COc1cc(C(O)c2nc(-c3ccc(F)cc3OC)cs2)ccc1F (stereo not given),i,-3,?,i,?
CCC(C)(C)NC(=O)C(c1ccccc1F)N(Cc1ccco1)C(=O)c1csnn1 (stereo not given),18µM*,-5,-1%,i,-21%
Clc1ccccc1-c1csc(Nc2cccnc2)n1,i,-60*,?,i,4%
CC(C)CCOP(=O)(c1ccc(N(C)C)cc1)C(O)c1ccccc1F (stereo not given),15µM*,-29,-22%,i,-6%
COc1ccccc1CCNC(=O)C(=O)NCC(c1cccs1)S(=O)(=O)c1ccc(F)cc1 (stereo not given),i,·,·,i,·
CC12CCC(=O)C=C1CCC1C2C(O)CC2(C)C1CCC2(O)C(=O)COC(=O)COCC(=O)O (stereo not given),i,-50*,?,i,?
SMILES,KB-V1 MDR tox,IL1B secr inh,HT1080 IDH1KD tx,KB-3-1 cytotox,HT1080-NT tox
Cc1ccc(S(=O)(=O)N2CCCCC2)cc1NC(=O)c1nn(C)c(=O)c2ccccc12,i,37,9%,i,7%
Cc1ccc(S(=O)(=O)N2[C@H](c3ccc(Cl)cc3)CC(=O)[C@@H]3CN(S(=O)(=O)c4ccccc4C)[C@H](c4ccc(Cl)cc4)C[C@@H]32)cc1,i,32,-21%,i,?
CCN(CC)CCOc1cc2c(nn1)Oc1ccccc1N2C,?,-18,-10%,i,23%
O=C1N/C(=N\N=C\c2cccs2)SC1Cc1cccc(Cl)c1 (stereo not given),?,15,?,?,?
COc1ccc(C(=O)NNC(=S)NC(=O)/C=C/c2cccs2)cc1,?,11,?,?,-9%
CCN(Cc1ccccc1)C(=O)C1CCN(Cc2ccc(OC)c(OC)c2OC)CC1,8.2µM*,-11,-8%,i,-3%
CC(=O)c1cc2c(cc1NC(=O)Cn1nc(-c3ccc(C)cc3)ccc1=O)OCO2,9.2µM*,-8,-7%,23µM*,1%
C(=N\N(Cc1ccccc1)c1ccccc1)/c1cccnc1,i,-19,3%,i,1%
CCOC(=O)c1cc(-c2ccc(F)cc2)n(CC(=O)NCc2cccnc2)c1C,?,37,-1%,i,-3%
COc1ccc(-c2cc(C(=O)OCC(=O)N3CCCCC3)c3ccccc3n2)cc1OC,3.7µM*,12,10%,i,-3%
Cc1cccc(C(C(=O)NC2CCCC2)N(C(=O)c2csnn2)C2CC2)c1 (stereo not given),i,-4,-2%,?,2%
O=C(O)c1ccc(/C=N/N2CCN(C3c4ccccc4-c4ccccc43)CC2)cc1,i,-15,2%,i,5%
CS(=O)(=O)c1ccc(Nc2nc(C(N)Cc3ccc(Cl)cc3)cs2)cc1 (stereo not given),?,?,?,?,15µM*
CCCCN(CCCC)S(=O)(=O)c1ccc(NC(=O)Cc2cccs2)cc1,5.2µM*,-16,?,i,?
O=C(CSc1nnc(-c2cccnc2)n1C1CCCCC1)NC1CCCCC1,18µM*,-6,-2%,i,9%
COc1ccccc1-c1cc(C(=O)NCc2ccccc2)no1,i,-12,2%,i,4%
CCCCOC(=O)c1c(C)oc2c1cc(NS(=O)(=O)c1cc(OC)ccc1OC)c1ccccc12,i,·,·,i,·
O=C(CC(NC(=O)c1ccccc1Cl)c1ccccc1)NCCc1ccc(Cl)cc1 (stereo not given),8.2µM*,14,9%,i,-1%
O=Nc1c(O)[nH]c2ccc(F)cc12,i,-88*,0%,i,-4%
CC1CCCCN1S(=O)(=O)c1ccc(S(=O)(=O)NCCc2ccncc2)cc1 (stereo not given),21µM*,?,9%,i,?
Cc1ccccc1NC(=O)Cn1nnc(C(=O)NCc2ccco2)c1N,?,15,?,18µM*!,?
CC(C)c1nc2ccccc2c2nnc(SCC(=O)NCc3ccco3)n12,4.1µM*,6,-29%,?,-2%
CS(=O)(=O)c1ccc(-c2nnc(NC(=O)c3ccc(S(=O)(=O)N4CCCC4)cc3)o2)cc1,i,3,-16%,i,-12%
CC1CC(C)CN(CCOCCSc2ccc(Cl)cc2)C1 (stereo not given),i,?,?,i,?
